The target of assay [1] is Ribosomal protein S6 kinase alpha-6 (Homo sapiens) (UniProt Q9UK32). The following applies: at 1 µM.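 Further: each value is a mean inhibition of RSK4 from a GSK PKIS panel screen.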
For assay [2], the target named is T1, Serine/threonine-protein kinase Sgk1 (Homo sapiens) (UniProt O00141).
T1 sequence (whole entry): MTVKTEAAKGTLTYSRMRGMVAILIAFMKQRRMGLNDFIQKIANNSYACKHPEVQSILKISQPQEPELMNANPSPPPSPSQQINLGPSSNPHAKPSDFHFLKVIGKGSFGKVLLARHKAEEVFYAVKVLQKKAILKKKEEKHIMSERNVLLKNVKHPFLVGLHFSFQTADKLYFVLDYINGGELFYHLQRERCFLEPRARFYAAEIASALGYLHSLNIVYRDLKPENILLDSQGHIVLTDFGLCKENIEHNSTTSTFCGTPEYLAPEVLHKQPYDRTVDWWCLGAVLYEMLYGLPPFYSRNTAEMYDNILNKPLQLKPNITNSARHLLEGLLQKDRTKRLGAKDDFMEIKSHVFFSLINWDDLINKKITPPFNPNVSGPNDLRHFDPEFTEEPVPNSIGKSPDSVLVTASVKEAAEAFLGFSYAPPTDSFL
The following applies: at 0.1 µM.

Assay [3] deals with T1, Serine/threonine-protein kinase Sgk1 (Homo sapiens). As to conditions: at 1 µM.
Assay [4] deals with T2, Serine/threonine-protein kinase Sgk2 (Homo sapiens) (UniProt Q9HBY8).
T2 sequence (whole entry): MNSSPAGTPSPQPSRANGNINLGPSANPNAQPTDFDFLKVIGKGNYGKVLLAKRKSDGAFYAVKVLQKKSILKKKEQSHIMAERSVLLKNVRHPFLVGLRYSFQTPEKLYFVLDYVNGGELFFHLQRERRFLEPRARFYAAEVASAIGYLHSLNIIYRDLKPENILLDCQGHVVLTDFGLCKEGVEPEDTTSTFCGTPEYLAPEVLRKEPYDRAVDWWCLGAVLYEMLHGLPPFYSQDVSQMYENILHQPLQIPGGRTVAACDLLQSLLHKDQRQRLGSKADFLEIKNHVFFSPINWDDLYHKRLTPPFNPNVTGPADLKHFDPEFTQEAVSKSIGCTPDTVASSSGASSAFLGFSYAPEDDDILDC
As to conditions: at 0.1 µM.

Assay [5] concerns the target T2, Serine/threonine-protein kinase Sgk2 (Homo sapiens). As to conditions: at 1 µM.
Assay [6] has as its target T3, Serine/threonine-protein kinase Sgk3 (Homo sapiens) (UniProt Q96BR1).
T3 sequence (whole entry): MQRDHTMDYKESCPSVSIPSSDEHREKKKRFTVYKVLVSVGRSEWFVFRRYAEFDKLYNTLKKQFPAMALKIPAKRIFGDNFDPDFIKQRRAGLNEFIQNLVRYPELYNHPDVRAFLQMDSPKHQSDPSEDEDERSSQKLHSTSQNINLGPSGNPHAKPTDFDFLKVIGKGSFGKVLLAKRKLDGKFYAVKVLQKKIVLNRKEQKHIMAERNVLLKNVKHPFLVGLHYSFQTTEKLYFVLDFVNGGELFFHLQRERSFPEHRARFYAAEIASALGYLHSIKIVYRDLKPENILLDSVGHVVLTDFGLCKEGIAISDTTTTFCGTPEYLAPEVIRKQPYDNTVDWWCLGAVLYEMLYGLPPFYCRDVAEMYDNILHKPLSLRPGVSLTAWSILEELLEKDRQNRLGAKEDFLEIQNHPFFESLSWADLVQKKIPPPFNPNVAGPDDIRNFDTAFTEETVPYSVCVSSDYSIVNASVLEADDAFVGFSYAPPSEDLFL
As to conditions: at 0.1 µM.

Assay [7] addresses T3, Serine/threonine-protein kinase Sgk3 (Homo sapiens). As to conditions: at 1 µM.
In assay [8] the target is 5'-AMP-activated protein kinase catalytic subunit alpha-1 (Homo sapiens) (UniProt Q13131). As to conditions: at 0.1 µM.
The target is the same in assay [9]. The following applies: at 1 µM.
In assay [10] the target is 5'-AMP-activated protein kinase catalytic subunit alpha-2 (Homo sapiens) (UniProt P54646). The following applies: at 0.1 µM.
The target is the same in assay [11]. The following applies: at 1 µM.
For assay [12], the target named is T4, NUAK family SNF1-like kinase 1 (Homo sapiens) (UniProt O60285).
T4 sequence (whole entry): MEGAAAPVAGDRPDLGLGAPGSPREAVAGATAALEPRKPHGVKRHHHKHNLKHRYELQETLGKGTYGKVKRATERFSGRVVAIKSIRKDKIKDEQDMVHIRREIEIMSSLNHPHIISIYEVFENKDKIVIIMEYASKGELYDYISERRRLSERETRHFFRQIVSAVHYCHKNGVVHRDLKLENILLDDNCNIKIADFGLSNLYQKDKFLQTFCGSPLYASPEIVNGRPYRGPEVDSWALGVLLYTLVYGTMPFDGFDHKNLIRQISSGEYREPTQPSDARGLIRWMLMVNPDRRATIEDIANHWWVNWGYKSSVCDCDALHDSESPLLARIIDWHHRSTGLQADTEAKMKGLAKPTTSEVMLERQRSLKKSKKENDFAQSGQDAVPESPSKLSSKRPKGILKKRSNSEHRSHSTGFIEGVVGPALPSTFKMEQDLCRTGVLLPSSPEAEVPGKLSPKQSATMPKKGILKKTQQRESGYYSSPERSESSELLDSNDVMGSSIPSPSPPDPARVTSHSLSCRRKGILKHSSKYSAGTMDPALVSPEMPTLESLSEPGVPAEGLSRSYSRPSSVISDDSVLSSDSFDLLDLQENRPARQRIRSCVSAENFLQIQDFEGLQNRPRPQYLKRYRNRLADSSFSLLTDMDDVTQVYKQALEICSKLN
The following applies: at 0.1 µM.

Assay [13] deals with T4, NUAK family SNF1-like kinase 1 (Homo sapiens). The following applies: at 1 µM.
Assay [14] addresses T5, Serine/threonine-protein kinase BRSK1 (Homo sapiens) (UniProt Q8TDC3).
T5 sequence (whole entry): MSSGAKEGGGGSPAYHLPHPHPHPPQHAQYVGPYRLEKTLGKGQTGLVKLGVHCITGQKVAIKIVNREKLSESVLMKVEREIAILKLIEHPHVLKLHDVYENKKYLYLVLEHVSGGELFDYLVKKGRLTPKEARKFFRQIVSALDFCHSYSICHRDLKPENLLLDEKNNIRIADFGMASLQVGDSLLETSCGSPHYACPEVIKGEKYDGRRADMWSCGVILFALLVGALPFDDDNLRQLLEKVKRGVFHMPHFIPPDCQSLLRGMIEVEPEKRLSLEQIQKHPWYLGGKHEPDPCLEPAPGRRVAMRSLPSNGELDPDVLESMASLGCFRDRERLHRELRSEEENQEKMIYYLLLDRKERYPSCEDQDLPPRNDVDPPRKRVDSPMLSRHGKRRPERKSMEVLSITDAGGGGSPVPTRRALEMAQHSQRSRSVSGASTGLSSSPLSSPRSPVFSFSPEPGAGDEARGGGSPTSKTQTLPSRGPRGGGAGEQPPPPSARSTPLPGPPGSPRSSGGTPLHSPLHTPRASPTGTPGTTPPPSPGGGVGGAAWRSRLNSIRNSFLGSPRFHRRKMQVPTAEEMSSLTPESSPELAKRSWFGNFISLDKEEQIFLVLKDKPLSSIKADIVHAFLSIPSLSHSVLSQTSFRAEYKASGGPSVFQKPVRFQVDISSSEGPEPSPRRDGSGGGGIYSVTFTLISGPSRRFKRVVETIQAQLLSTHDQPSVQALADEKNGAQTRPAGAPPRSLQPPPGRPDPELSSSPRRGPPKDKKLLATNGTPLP
The following applies: at 0.1 µM.

The target of assay [15] is T5, Serine/threonine-protein kinase BRSK1 (Homo sapiens). As to conditions: at 1 µM.
The target of assay [16] is T6, Serine/threonine-protein kinase BRSK2 (Homo sapiens) (UniProt Q8IWQ3).
T6 sequence (whole entry): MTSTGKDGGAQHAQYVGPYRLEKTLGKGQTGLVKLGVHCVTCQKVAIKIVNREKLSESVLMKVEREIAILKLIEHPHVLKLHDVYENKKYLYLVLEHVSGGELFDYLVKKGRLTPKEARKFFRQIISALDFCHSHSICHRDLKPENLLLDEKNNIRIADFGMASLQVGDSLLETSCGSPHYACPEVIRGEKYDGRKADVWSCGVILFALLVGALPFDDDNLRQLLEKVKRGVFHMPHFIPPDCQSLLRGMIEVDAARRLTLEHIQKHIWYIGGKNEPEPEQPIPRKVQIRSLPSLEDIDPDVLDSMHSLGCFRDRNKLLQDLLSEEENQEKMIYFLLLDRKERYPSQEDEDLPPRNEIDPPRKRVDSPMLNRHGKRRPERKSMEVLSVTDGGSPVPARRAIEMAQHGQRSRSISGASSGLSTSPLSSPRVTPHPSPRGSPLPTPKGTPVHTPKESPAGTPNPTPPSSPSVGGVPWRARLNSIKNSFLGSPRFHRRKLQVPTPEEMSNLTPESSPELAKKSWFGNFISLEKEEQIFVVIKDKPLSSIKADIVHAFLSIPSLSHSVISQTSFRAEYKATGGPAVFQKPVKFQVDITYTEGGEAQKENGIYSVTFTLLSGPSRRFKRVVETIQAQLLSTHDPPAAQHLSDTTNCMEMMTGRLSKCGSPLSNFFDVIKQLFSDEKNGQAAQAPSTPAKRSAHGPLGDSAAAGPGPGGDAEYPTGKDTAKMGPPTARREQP
As to conditions: at 0.1 µM.

Assay [17] deals with T6, Serine/threonine-protein kinase BRSK2 (Homo sapiens). As to conditions: at 1 µM.
Assay [18] addresses Calcium/calmodulin-dependent protein kinase type 1D (Homo sapiens) (UniProt Q8IU85). As to conditions: at 0.1 µM.
The target is the same in assay [19]. The following applies: at 1 µM.
Assay [20] has as its target Calcium/calmodulin-dependent protein kinase type II subunit alpha (Homo sapiens) (UniProt Q9UQM7). As to conditions: at 0.1 µM.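 Further: reported values are averages (mean inhibition of CAMK2A).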

5'-AMP-activated protein kinase catalytic subunit alpha-1 (Homo sapiens), sequence (Q13131 whole entry, looked up): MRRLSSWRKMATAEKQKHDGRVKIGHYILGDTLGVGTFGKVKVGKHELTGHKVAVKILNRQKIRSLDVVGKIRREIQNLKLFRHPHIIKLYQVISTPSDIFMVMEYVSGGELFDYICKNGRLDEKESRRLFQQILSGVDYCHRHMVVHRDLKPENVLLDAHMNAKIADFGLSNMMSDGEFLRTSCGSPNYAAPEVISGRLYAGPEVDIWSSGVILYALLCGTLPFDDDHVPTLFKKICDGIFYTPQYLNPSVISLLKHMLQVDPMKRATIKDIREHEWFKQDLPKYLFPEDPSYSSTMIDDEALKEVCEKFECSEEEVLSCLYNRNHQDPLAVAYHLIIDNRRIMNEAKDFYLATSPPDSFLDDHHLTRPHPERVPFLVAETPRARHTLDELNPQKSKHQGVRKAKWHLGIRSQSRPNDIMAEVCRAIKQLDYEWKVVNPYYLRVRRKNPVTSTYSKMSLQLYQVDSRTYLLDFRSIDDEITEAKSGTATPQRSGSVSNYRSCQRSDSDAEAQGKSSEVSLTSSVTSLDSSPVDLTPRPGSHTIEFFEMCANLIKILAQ
5'-AMP-activated protein kinase catalytic subunit alpha-2 (Homo sapiens), sequence (P54646 whole entry, looked up): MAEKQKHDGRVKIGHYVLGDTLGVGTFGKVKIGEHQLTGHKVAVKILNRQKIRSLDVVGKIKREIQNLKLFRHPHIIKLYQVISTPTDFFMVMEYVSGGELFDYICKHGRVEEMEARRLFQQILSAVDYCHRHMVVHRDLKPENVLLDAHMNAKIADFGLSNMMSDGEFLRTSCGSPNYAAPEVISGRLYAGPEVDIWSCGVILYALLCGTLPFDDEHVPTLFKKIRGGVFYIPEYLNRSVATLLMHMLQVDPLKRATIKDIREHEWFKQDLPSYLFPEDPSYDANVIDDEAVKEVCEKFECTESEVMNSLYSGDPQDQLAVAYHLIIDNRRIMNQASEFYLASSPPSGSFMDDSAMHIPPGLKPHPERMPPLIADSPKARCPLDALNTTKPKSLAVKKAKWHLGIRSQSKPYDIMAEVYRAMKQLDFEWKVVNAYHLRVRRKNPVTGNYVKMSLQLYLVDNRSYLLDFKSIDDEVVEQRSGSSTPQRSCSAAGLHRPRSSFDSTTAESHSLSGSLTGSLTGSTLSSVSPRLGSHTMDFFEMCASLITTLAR
Calcium/calmodulin-dependent protein kinase type 1D (Homo sapiens), sequence (Q8IU85 whole entry, looked up): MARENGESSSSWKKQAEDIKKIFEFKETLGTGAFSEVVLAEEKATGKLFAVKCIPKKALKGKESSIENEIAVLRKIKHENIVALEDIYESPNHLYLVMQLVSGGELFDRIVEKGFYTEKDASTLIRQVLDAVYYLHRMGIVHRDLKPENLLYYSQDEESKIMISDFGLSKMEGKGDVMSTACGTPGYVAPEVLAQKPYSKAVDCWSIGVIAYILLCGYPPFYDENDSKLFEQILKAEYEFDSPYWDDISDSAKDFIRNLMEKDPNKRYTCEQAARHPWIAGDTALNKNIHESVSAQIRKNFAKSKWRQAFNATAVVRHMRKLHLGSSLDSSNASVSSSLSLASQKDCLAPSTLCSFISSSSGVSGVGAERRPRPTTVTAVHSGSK
Ribosomal protein S6 kinase alpha-6 (Homo sapiens), sequence (Q9UK32 whole entry): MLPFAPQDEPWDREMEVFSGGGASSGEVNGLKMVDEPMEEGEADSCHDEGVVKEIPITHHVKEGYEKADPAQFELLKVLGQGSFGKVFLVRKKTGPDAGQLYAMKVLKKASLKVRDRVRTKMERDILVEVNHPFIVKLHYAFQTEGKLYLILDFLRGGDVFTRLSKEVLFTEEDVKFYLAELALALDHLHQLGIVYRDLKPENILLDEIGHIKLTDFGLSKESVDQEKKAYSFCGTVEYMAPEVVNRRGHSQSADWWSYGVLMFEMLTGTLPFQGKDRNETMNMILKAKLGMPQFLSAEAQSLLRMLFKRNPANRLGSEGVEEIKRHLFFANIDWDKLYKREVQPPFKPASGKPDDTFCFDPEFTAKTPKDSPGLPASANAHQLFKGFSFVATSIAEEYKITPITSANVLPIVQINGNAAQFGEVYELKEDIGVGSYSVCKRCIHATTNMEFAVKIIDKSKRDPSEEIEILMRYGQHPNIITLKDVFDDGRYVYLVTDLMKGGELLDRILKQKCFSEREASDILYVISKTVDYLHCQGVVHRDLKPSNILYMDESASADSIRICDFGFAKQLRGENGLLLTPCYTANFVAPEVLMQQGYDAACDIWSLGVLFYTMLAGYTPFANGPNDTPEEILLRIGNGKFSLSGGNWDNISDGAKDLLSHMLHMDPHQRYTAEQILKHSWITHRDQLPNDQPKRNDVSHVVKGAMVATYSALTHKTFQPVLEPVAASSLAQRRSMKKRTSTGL
Calcium/calmodulin-dependent protein kinase type II subunit alpha (Homo sapiens), sequence (Q9UQM7 whole entry): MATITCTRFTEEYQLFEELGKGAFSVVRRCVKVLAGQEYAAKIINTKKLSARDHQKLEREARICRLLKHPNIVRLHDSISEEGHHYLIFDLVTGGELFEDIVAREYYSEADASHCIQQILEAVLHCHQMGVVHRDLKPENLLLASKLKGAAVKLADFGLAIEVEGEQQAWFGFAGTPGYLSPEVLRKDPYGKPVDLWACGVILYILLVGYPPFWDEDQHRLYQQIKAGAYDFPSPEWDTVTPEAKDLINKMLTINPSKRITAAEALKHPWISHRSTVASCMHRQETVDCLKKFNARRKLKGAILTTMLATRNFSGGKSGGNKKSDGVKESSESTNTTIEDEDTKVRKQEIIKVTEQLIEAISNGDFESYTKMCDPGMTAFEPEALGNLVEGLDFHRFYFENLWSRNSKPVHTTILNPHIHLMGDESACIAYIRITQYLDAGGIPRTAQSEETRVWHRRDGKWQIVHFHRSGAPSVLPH

On to `Nc1nc(-c2ccc3c(c2)C(=Cc2cc(Br)c(O)c(Br)c2)C(=O)N3)cs1`, for which the inhibition in [1] is 2.87%; in [2] it was 0.99%; in assay [3] it was 0.56%; in assay [4], 0.38%; in [5], 2.1%; in assay [6] it was -0.67%. In addition, the inhibition in assay [7] is -0.04%; in assay [8], -0.3%; in assay [9], 6.79%; in assay [10] it was 3.28%; in assay [11], 1.63%; in assay [12] it was 3.02%. Moreover, the inhibition in [13] was 5.77%; in assay [14], 1.06%; in assay [15] it was 6.62%; in [16], 0.58%; in [17], 8.7%; in assay [18] it was 0.31%. The inhibition in [19] is 9%; in assay [20] it was -5.57%.

Take `O=C1NC(=O)C(N2CCc3ccccc32)=C1c1ccc(Cl)cc1`: the inhibition in assay [1] is 1.19%; in [2], 2.14%; in assay [3] it was 2.97%; in assay [4], 2.07%; in assay [5], 1.86%; in assay [6], 3.22%. The inhibition amounted to 3% in assay [7]; 0.74% in assay [8]; 4.36% in [9]; 4.52% in assay [10]; 5.78% in [11]; 4.44% in assay [12]. Also, the inhibition in assay [13] was determined as 7.39%; in assay [14], 3.67%; in assay [15], 5.07%; in assay [16] it was 2.92%; in assay [17], 3.2%; in assay [18], 0.76%. Further, the inhibition turned out to be 1.55% in [19] and 4.4% in assay [20].

Consider `CS(=O)(=O)CCNCc1nc(-c2ccc3ncnc(Nc4ccc(F)c(Cl)c4)c3c2)cs1`, for which the inhibition in assay [1] was 1.36%; in assay [2], 0.28%; in [3] it was 4.55%; in assay [4] it was 2.82%; in assay [5] it was -2.15%; in [6] it was 3.08%. Further, the inhibition in assay [7] is 2.67%; in assay [8], 2.39%; in assay [9], 1.3%; in assay [10], -4.68%; in assay [11], 1.32%; in [12], 2.92%. The inhibition turned out to be 2% in assay [13]; 0.92% in assay [14]; 1.59% in assay [15]; 2.32% in assay [16]; 6.52% in assay [17]; 1.26% in assay [18]. Also, the values for the inhibition in assay [19] and in assay [20] were 1.23% and 5.16%, respectively.

The term inhibition denotes the drop in the measured response relative to a control, in per cent.
